Source: PubChem (Broad Institute)
Shn3 3UTR inh: reduces Shn3 3'UTR luciferase signal in osteoblasts | Clone20 osteoblast Shn3 3'UTR firefly luciferase, 24 h | inhibition, % at 12.5 µM | 360,000 compounds, 0.52% hits | AID 588674;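 active = mean inhibition of at least 75% with every replicate also reaching 75%; inconclusive = mean inhibition at least 75% but some replicate below; inactive = mean inhibition below 75%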;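 note: 0% = median of neutral control wells and 100% = pilot-screen positive control compound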
TRPM1 prom inh: MITF TRPM1 promoter inhibition in SK-MEL-5 cells. SK-MEL-5 TRPM1 promoter luciferase, 24 h. inhibition, % at 12.5 µM. 330,000 compounds, 0.83% hits. AID 488899;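 active = mean inhibition across replicates of 60% or more, whatever share of single replicates reaches that level; inconclusive = some that reach 60%, reason not given; inactive = mean inhibition across replicates below 60%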
PAX8 inh HTS: lowers PAX8-driven luciferase in RMG-I cells | RMG-I TPO-luciferase reporter, SteadyGlo, 24 h | inhibition, % at 12.6 µM | 360,000 compounds, 1.2% hits;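 active = mean replicate inhibition at least 60% with every replicate also reaching 60%; inconclusive = only one of the two criteria is met; inactive = mean below 60% and not all replicates reaching 60%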;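 note: luciferase light reporting Pax8 driven TPO promoter activity; plate controls were median of neutral control wells for no effect and mitoxantrone controls for full effect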
EWS-Fli block: inhibitors of EWS/Fli oncoprotein transcriptional activity. A673 NR0B1-luciferase reporter, viability-normalised. inhibition, % at 12.6 µM. 350,000 compounds, 0.67% hits. AID 651661;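 active = mean inhibition of at least 50% after viability correction, with every replicate also passing that limit; inconclusive = mean reaches 50% but only one of two replicates passes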;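 note: firefly luciferase signal divided by Alamar Blue viability fluorescence both relative to DMSO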
LGR2 antag: Drosophila LGR2 receptor signaling inhibition; inhibition, % at 9.99 µM; 380,000 compounds, 0.35% hits; HEK293 LGR2, CRE-luciferase, bursicon-stimulated, 4 h;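 active = drop in luminescence signal, shown as inhibition above about 50% in the replicate tests, limit read from the data, passing the limit was not always enough; inconclusive = probably only some replicates passing the limit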;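 note: agonist challenge used bursicon conditioned medium at about half maximal strength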
LMP1 NFkB inh: reduces LMP1-driven NF-kappaB luciferase signal | LMP1-induced NF-kappaB luciferase reporter cells, luminescence | inhibition, % at 12.5 µM | 350,000 compounds, 0.69% hits | AID 504558; in the data active = inhibition above about 41%; inconclusive = no clear call, values can overlap the other calls;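 note: 0% = neutral control wells and 100% = reference inhibitor control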
The depositor's hits bear a star; ! = not active in a repeat. Hits are enriched below; roughly 2.2% of the tested compounds scored in any of these assays.

Screening CN(C)C(=O)[C@@H]1[C@@H](CO)[C@@H]2Cn3c(ccc(-c4ccccc4F)c3=O)[C@H]1N2C returned PAX8 inh HTS -2, EWS-Fli block 1 and LGR2 antag 11.
`CCO[C@H]1OC(C(=O)NCc2nc3ccccc3[nH]2)=C[C@@H](C2CC2)[C@@H]1CCCO` gave Shn3 3UTR inh 0, TRPM1 prom inh 25, PAX8 inh HTS 20, EWS-Fli block 61*, LGR2 antag -11 and LMP1 NFkB inh 4.
Screening Clc1ccc(C2Nc3cccc4cccc(c34)N2)c(Cl)c1 returned Shn3 3UTR inh 12, TRPM1 prom inh 8, PAX8 inh HTS 16, EWS-Fli block 2 and LMP1 NFkB inh -11.
C[C@@H]1CN([C@H](C)CO)C(=O)c2cc(NC(=O)Nc3cccc4ccccc34)ccc2O[C@H]1CN(C)Cc1ccc2c(c1)OCO2 was read as PAX8 inh HTS 30, EWS-Fli block 11 and LGR2 antag 21.
`Cc1nc(N2CCN(Cc3ccc4c(c3)OCO4)CC2)c2cc(-c3ccccc3)sc2n1` gave Shn3 3UTR inh 22, TRPM1 prom inh 11, PAX8 inh HTS -3, EWS-Fli block 15, LGR2 antag -5 and LMP1 NFkB inh -15.
Screening Cc1cc(S(=O)(=O)c2ccc([N+](=O)[O-])cn2)ccc1Br returned Shn3 3UTR inh 98*, TRPM1 prom inh 90*, PAX8 inh HTS 86*, EWS-Fli block 36, LGR2 antag inconclusive and LMP1 NFkB inh 74*.
Screening Cc1ccc(NC(=O)CSc2nc3ccccc3c(=O)n2Cc2cccs2)cc1 returned Shn3 3UTR inh 9, TRPM1 prom inh -7, PAX8 inh HTS 66*, EWS-Fli block -22, LGR2 antag -3 and LMP1 NFkB inh -25.
`CCC(C)Sc1cc(-c2nc3ccccn3c2NC2CCCCC2)ccc1OC` (stereo unspecified) gave Shn3 3UTR inh 2, TRPM1 prom inh -6, PAX8 inh HTS 34, EWS-Fli block 30, LGR2 antag 53*! and LMP1 NFkB inh -9.
Screening C[C@@H]1CN([C@H](C)CO)C(=O)c2cc(NC(=O)Nc3cccc4ccccc34)ccc2O[C@@H](C)CCCCO[C@H]1CN(C)Cc1ccc2c(c1)OCO2 returned PAX8 inh HTS 69*, EWS-Fli block inconclusive and LGR2 antag 4.
`c1ccc(-c2nc3nonc3nc2-c2ccccc2)cc1` gave Shn3 3UTR inh 44, TRPM1 prom inh 62*, PAX8 inh HTS 50 and LMP1 NFkB inh 7.
Screening O=C(C[C@H]1C=C[C@H](NC(=O)C2CCOCC2)[C@@H](CO)O1)NCc1ccccc1Cl returned EWS-Fli block -2 and LGR2 antag 10.
For C[C@H](CO)N1C[C@H](C)[C@@H](CN(C)Cc2ccc(-c3ccccc3)cc2)Oc2ccc(NC(=O)C3CCCCC3)cc2CC1=O the results were PAX8 inh HTS 11, EWS-Fli block 18 and LGR2 antag -18.
For CCCC#Cc1ccc([C@@H]2[C@@H](CO)N3CCCCN(S(=O)(=O)c4ccccc4F)C[C@@H]23)cc1 the results were PAX8 inh HTS -2, EWS-Fli block 0 and LGR2 antag -2.
For C/C=C/c1cnc2c(c1)C(=O)N([C@H](C)CO)C[C@@H](C)[C@H](CN(C)Cc1ccccc1F)O2 the results were PAX8 inh HTS -21, EWS-Fli block -7 and LGR2 antag 11.
For CCCNC(=O)N(C)C[C@H]1N[C@@H](CO)[C@@H]1c1ccc(C2=CCCCC2)cc1 the results were PAX8 inh HTS 103*, EWS-Fli block 45 and LGR2 antag 3.
O=C(CCl)NCc1cc(-c2ccc(Cl)cc2)no1 was read as Shn3 3UTR inh -4, TRPM1 prom inh 22, PAX8 inh HTS 64*, EWS-Fli block 62*, LGR2 antag 15 and LMP1 NFkB inh -11.
O=C(Nc1cccc(F)c1)N1CCCCN2[C@@H](CO)[C@H](c3ccc(-c4ccccc4F)cc3)[C@@H]2C1 was read as PAX8 inh HTS 49, EWS-Fli block 8 and LGR2 antag 11.
For COc1cc(-c2noc(C)c2C#Cc2ccc(N)cc2)cc(OC)c1OC the results were Shn3 3UTR inh -5, TRPM1 prom inh 20, PAX8 inh HTS 75*, EWS-Fli block inconclusive, LGR2 antag -15 and LMP1 NFkB inh 4.
For N=c1n(Cc2ccc(Cl)cc2)c2ccccc2n1CC(O)COc1ccccc1 (stereo unspecified) the results were Shn3 3UTR inh 86*, TRPM1 prom inh 94*, PAX8 inh HTS 56, EWS-Fli block -15, LGR2 antag 83* and LMP1 NFkB inh -51.
Screening O=C(C1CC1)N1CC(=O)N2[C@H](CO)[C@H](c3ccc(-c4ccccc4F)cc3)[C@H]2C1 returned PAX8 inh HTS -7, EWS-Fli block 2 and LGR2 antag 4.
Screening CN1C(=O)c2cc(NC(=O)c3cccc(C(F)(F)F)c3)ccc2OC[C@H]2O[C@@H](CC(=O)O)CC[C@H]21 returned PAX8 inh HTS 0, EWS-Fli block -4 and LGR2 antag 7.
Screening C[n+]1c2n(c3ccccc31)N=C(c1ccc(-c3ccccc3)cc1)CS2 returned Shn3 3UTR inh 72, TRPM1 prom inh 82*, PAX8 inh HTS 96*, EWS-Fli block 43, LGR2 antag -24 and LMP1 NFkB inh 23.
Cc1c(Nc2cc(Cl)c3nonc3c2[N+](=O)[O-])c(=O)n(-c2ccccc2)n1C was read as Shn3 3UTR inh 96*, TRPM1 prom inh 102*, PAX8 inh HTS 107*, EWS-Fli block 43, LGR2 antag 103* and LMP1 NFkB inh 10.
CCOc1ccc2nc(NC(=O)c3ccccn3)sc2c1 was read as Shn3 3UTR inh 65, TRPM1 prom inh 80*, PAX8 inh HTS 37, EWS-Fli block 70*, LGR2 antag 89* and LMP1 NFkB inh 57*.
N=c1c2c(n(Cc3ccc(Br)cc3)c3c1CCC3)CCCC2 was read as Shn3 3UTR inh 82, TRPM1 prom inh 65*, PAX8 inh HTS 78*, EWS-Fli block 40, LGR2 antag -35 and LMP1 NFkB inh 12.
`CCOc1ccc(N2CC(O)=C(c3nc4ccccc4c(=O)[nH]3)C2=N)cc1` gave Shn3 3UTR inh 4, TRPM1 prom inh -10, PAX8 inh HTS 4, EWS-Fli block -7, LGR2 antag 25 and LMP1 NFkB inh 46*.
`COc1ccccc1S(=O)(=O)N[C@@H]1CC[C@@H](CC(=O)NCc2cc(F)cc(F)c2)O[C@@H]1CO` gave PAX8 inh HTS -14, EWS-Fli block 25 and LGR2 antag -10.
Screening Cc1nc(C)c(C(=O)NCc2ccc(Cl)cc2)o1 returned Shn3 3UTR inh -21, TRPM1 prom inh 1, EWS-Fli block 5, LGR2 antag 2 and LMP1 NFkB inh 11.
Screening C[C@H]1CN([C@@H](C)CO)C(=O)c2cc(NS(=O)(=O)c3cn(C)cn3)ccc2O[C@@H]1CN(C)Cc1ccccc1 returned PAX8 inh HTS -10, EWS-Fli block -9 and LGR2 antag 5.
`C[C@@H]1CCCCO[C@@H](CN(C)C(=O)Nc2ccc(C(F)(F)F)cc2)[C@@H](C)CN([C@@H](C)CO)C(=O)c2cc(N(C)C)ccc2O1` gave PAX8 inh HTS inconclusive, EWS-Fli block 2 and LGR2 antag 20.
